Bioassay records as filed in PubChem BioAssay.
ELG1 genotoxic: qHTS screen for small molecules that induce genotoxicity in human embryonic kidney (HEK293T) cells expressing luciferase-tagged ELG1 | Potency, µM (series often up to 46 µM), inactives show top-dose activity change, positive = activation, hits mostly activators | AID 504466, 2011 | 330,000 tested, 1.3% active | HEK293T ELG1-luciferase reporter, luminescence, 16 h; further: % of control where 0% means no effect; nearly all actives have a fitted effect of over 60% in size
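16 hr compound incubation (37 °C, 5% CO2) of HEK293T cells carrying luciferase-tagged ELG1; luciferase then measured by ONE-Glo luminescence after 30 min at RT.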
SMN2 splice up: qHTS Assay for Enhancers of SMN2 Splice Variant Expression. Potency, µM (highest dose often 46.1 µM), inactives show top-dose activity change, positive = activation, most hits filed as activators. 210,000 tested, 2.8% active. HEK293 SMN2-luciferase splicing reporter, luminescence, 30-36 h; further: % of control where 0% means no effect; nearly all actives have a fitted effect of over 55% in size
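qHTS luciferase splicing reporter: luminescence rises when SMN2 exon 7 is included in transfected HEK293 cells. Compound exposure lasted 30-36 h at 37C, with 4.5 mM final sodium butyrate as control, followed by a ONE-Glo read.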
Rab9 promoter act: qHTS Assay for Rab9 Promoter Activators; 320,000 tested, 2.8% active; AID 485297, 2010; Potency, µM (highest dose often 9.22 µM), inactives show at the highest dose activation, negative = inhibition, most hits filed as activators; Huh7 Rab9 promoter-luciferase reporter, luminescence, 24 h; further: % of control where 0% means no effect; nearly all actives have a fitted effect of over 60% in size
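Luminescence from Amplite-detected luciferase (10 minutes, ambient) reports Rab9 promoter activation. Before that, stable Rab9-luciferase Huh7 cells (1500/well, reduced-serum OP-MEM I plus 10% FBS) were exposed to compound for 24 hours at 37C.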
uPA generation: qHTS for Inhibitors of Cell Surface uPA Generation. cell surface uPA generation assay, qHTS. Potency, µM (highest dose often 38.3 µM), for inactives: at the highest dose activity change, negative = inhibition, usual class: inhibitors. 330,000 tested, 0.31% active. AID 540303, 2011; active means well fitted inhibition curve with a large enough effect; inconclusive means small, poorly fitted or top-dose-only effect; inactive means no such curve, though single readings can be large or run the other way; tested in mouse RAW 264.7 cells; further: on the % scale 0 is the no-effect control and ±100 the full control effect; nearly all actives have a fitted effect of over 55% in size
NPC1 prom act: qHTS Assay for NPC1 Promoter Activators; Huh7 NPC1 promoter luciferase reporter, 24 h; Potency, µM (highest dose often 9.22 µM), for inactives: top-dose activation, actives largely listed as activators; 320,000 tested, 2.4% active; AID 485313, 2010; further: % of control where 0% means no effect; nearly all actives have a fitted effect of over 60% in size
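Huh7 cells stably carrying NPC1 promoter–luciferase, plated in Opti-MEM with 10% FBS for 2 h, were exposed to compound in DMSO for 24 h at 37 °C; luciferase reagent was added for 10 min and luminescence read.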
FLuc modulator: qHTS profiling assay for firefly luciferase inhibitor/activator using purifed enzyme and Km concentrations of substrates (counterscreen for miR-21 project); Luciferin 4-monooxygenase (Photinus pyralis), P08659; purified FLuc, Km substrates, luminescence inhibition; Potency, µM (doses to about 57.5 µM), for the others: top-dose activity change, negative = inhibition, actives largely listed as inhibitors; 360,000 tested, 6.9% active; AID 588342, 2011;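 further: plate controls were vehicle for no effect and reference inhibitor for full effect; nearly all actives have a fitted effect of over 55% in size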
Target sequence (P08659 whole entry, looked up): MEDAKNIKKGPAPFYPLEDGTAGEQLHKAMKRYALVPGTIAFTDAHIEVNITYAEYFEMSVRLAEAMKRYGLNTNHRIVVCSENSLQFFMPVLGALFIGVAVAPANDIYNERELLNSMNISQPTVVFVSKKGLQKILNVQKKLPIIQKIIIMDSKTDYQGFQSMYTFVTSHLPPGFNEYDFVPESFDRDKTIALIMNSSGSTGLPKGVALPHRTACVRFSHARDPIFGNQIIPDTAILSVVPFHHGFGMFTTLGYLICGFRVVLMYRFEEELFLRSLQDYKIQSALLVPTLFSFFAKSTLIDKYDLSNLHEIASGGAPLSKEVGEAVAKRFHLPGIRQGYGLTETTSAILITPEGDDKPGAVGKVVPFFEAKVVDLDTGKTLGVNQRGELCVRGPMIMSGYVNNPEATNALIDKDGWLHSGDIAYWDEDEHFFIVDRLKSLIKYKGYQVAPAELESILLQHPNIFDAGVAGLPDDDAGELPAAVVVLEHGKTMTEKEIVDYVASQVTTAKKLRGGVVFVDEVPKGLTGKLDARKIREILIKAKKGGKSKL
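Purified P. pyralis luciferase, 10 nM final, with Km-level 10 uM D-luciferin and 10 uM ATP in 50 mM Tris acetate pH 7.5, 10 mM Mg acetate, 0.01% Tween-20, 0.05% BSA; 6-point qHTS titration about 60 µM downward; luminescence read.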
* marks the source's active call; other numbers are inactive results; ? = inconclusive; . = no result given; ! = a repeat was not active; [ ] = another dose, or the depositor's remark. Only some compounds are listed: those with a hit (about 7.3% of all), similar ones and a draw of the others. Unless noted, the call rests on the fitted dose curve; in most records, active means well fitted curve in the direction sought with a large enough effect; inconclusive means small, poorly fitted or top-dose-only effect, or another doubt; inactive means no such curve, though single readings can be large; an effect the other way counts as inactive or inconclusive. Potency means the concentration at half of the fitted maximal effect.

SMILES | ELG1 genotoxic | SMN2 splice up | Rab9 promoter act | uPA generation | NPC1 prom act | FLuc modulator
O=C(/C=C/c1ccccc1)C1C(=O)c2ccccc2C1=O | 15% | 10µM* | 2.2µM* | -10% | 4µM* | 0.38µM*
O=c1[nH]c(=S)[nH]c(O)c1N=Nc1ccc(OC(F)F)cc1 | ? | 13µM* | 2µM* | ? | ? | 5.4µM*
Nc1cccc(Cl)c1 | . | -4% | . | . | . | .
Cc1cc(N2CCCCC2)nc2ccc(NC(=O)CCC(=O)N3CCN(c4cccc(Cl)c4)CC3)cc12 | . | -13% | . | . | . | ?
Oc1ccc(-c2cn3ccccc3n2)cc1O | 13µM* | . | ? | ? | 27% | 12µM*
COc1ccc(O)c(/C=N/NC(=S)Nc2cccnc2)c1 | 18% | -43% | -7% | 11µM* | 12% | 9.5µM*
Cc1onc(-c2ccccc2Cl)c1C(=O)OCC(=O)c1ccc2c(c1)OCCO2 | -9% | 13% | 7% | 1% | 7% | 4.8µM*
O=C1NC(=O)C(=Cc2ccsc2)C(=O)N1 | 0% | . | -9% | 1% | -8% | ?
CC(=O)c1sc(NC(=O)CCS(=O)(=O)c2ccc(C)cc2)nc1C | 4% | . | -1% | 11µM* | 8% | 3%
COc1cc(/C=C/c2nc3ccccc3c(=O)n2-c2ccccc2O)ccc1O | 11% | . | 1% | -16% | 1% | 17µM*
C[C@@H](Cc1ccc(Cl)cc1Cl)NO | . | -8%[9.22 µM] | . | . | . | .
CC1=NN(c2ccccc2)C(=O)C1/C=C1/C(=O)NC(=O)N(c2cc(C)cc(C)c2)C1=O (stereo unspecified) | -1% | -5% | -7% | 2% | -6% | 17µM*
C[C@H](Br)CN(C[C@H](C)Br)c1ccc2c(c1)Cc1ccccc1-2 | . | 1%[9.22 µM] | . | . | . | .
O=c1c2ccccc2nc(/C=C/c2cccnc2)n1Cc1ccccc1 | -5% | . | -5% | -11% | -4% | 27µM*
CCN1C(=O)NC(=O)/C(=C\c2cn(CC(=O)O)c3ccccc23)C1=O | -1% | . | 0%[1.84 µM] | . | 0% | ?
O=C(N/N=C/c1c(O)n(C2CCCCC2)c(=S)[nH]c1=O)c1ccccc1O | 3%[9.26 µM] | . | 7% | -5% | 1% | 15µM*
Cc1cc(C=C2C(=O)NC(=O)NC2=O)c(C)n1-c1ccc2c(c1)OCO2 | 1% | -19% | -3% | -2% | -2% | 2.7µM*
COc1cc2c(cc1OC)[C@@H]1C(=O)c3ccc(OC)c(CC=C(C)C)c3OC1CO2 (stereo partly specified) | . | -55% | . | . | . | .
CC1=NN(c2ccccc2)C(=O)C1/C=C1\C(=O)NC(=O)N(c2ccc(C)c(C)c2)C1=O (stereo unspecified) | -6% | 6% | -4% | 5% | 0% | 15µM*
CC(Cc1ccccc1)NC(=O)/C=C/C(=O)O (stereo unspecified) | 0% | 3% | -2% | -2% | 0% | -6%
Cc1cc(/C=C2\C(=O)NC(=O)N(C)C2=O)c(C)n1-c1ccc2c(c1)OCO2 | -5% | -15% | -4% | -1% | -4% | 1.3µM*
COC1C(O)C(C)O[C@H](OC2CC[C@@]3(C=O)C4CC[C@]5(C)C(C6=CC(=O)OC6)CC[C@@]5(O)C4CC[C@@H]3C2)C1O (stereo partly specified) | . | -71% | . | . | . | .
Nc1c2c(nc3sc4c(c13)CCCCC4)CCCC2 | -5% | 11µM* | ? | -9% | 4µM* | 6µM*
Cc1onc(-c2c(Cl)cccc2Cl)c1/C(N)=N/OC(=O)N(C)C | 0% | . | -5% | -1% | -2% | 0%
COC1C=CC23c4cc5c(cc4CN(CC2O)C3C1)OCO5 (stereo unspecified) | . | -85% | . | . | . | .
SMILES | ELG1 genotoxic | SMN2 splice up | Rab9 promoter act | uPA generation | NPC1 prom act | FLuc modulator
CN(C)CCCc1cccnc1 | . | -6%[9.22 µM] | . | . | . | .
CN(CC(=O)Nc1ccc(Cl)c(C(F)(F)F)c1)C(=O)c1ccc(OCC2CCCO2)cc1 (stereo unspecified) | -2% | . | -10% | ? | -7% | -9%
C=CCc1ccc(OC(=O)NC2CCCCC2)c(OC)c1 | ? | . | 3.5µM* | -1% | ? | 11µM*
COc1cc(CCN)c(OC)c(OC)c1 | . | -1%[9.22 µM] | . | . | . | .
CN1CCN(C(=O)COc2ccc(-c3nc4ccccc4s3)cc2)CC1 | ? | 4µM* | 0.32µM* | . | 0.63µM* | 0.15µM*
CC1=NN(c2ccccc2)C(=O)C1/C=C1\C(=O)NC(=O)N(c2cc(C)cc(C)c2)C1=O (stereo unspecified) | 5% | 8% | -5% | 10% | -3% | 9.5µM*
COc1ccc(C[C@@H]2NC[C@H](O)[C@@H]2OC(C)=O)cc1 | . | -45%[20.6 µM] | . | . | . | .
O=C(O)CCC1NCC2CC1CN1CCCCC21 (stereo unspecified) | . | -5% | . | . | . | .
N=C1c2ccccc2CN1NC(=O)c1ccccc1 | -1% | ? | 1% | -2% | 8% | -4%
Cc1c2ccncc2c(C)c2c1[nH]c1ccccc12 | 0% | -21% | -41%[46.1 µM] | 0.89µM* | -42%[46.1 µM] | -5%
CC(C)CC(=O)C[C@H](O)C(Cl)(Cl)Cl | . | -4%[9.22 µM] | . | . | . | .
O=C(c1cc(-c2ccccc2)nc2ccccc12)N1CCC2(CC1)OCCO2 | 0% | 0% | 2% | . | -2% | ?
CN1C(=O)C(=Cc2ccc(N3CCOCC3)o2)C(=O)N(C)C1=O | 14% | ? | 4% | 5% | 3% | ?
CCOc1ccc(C(=O)N2CCC(c3noc(-c4ccc(S(=O)(=O)N5CCCC5)cc4)n3)CC2)cc1 | . | -54% | . | . | . | 1%
COc1ccccc1NC(=O)c1oc2ccccc2c1NC(=O)c1ccccc1C(F)(F)F | . | -6% | . | . | . | 11µM*
Cc1cccc(N2CCc3c2nc2ccccc2c3N)c1 | -18% | -5% | 7% | -10% | 24% | 21µM*
CCN(CC)c1ccc(/C=C2/C(=O)NC(=O)N(CC3CCCO3)C2=O)cc1 (stereo unspecified) | 7% | -6% | 8% | 4% | 0% | 17µM*
Cc1nc2ccc(NC(=O)c3ccc(Cl)s3)cc2s1 | 9.2µM* | 14µM* | 1.6µM* | -8% | 3.2µM* | ?
COc1ccc(N=Nc2c(O)[nH]c(=S)[nH]c2=O)cc1 | ? | 18µM* | 1.8µM* | -19% | 1.6µM* | 6µM*
O=C(Nc1ccc(Cl)cc1)OC1CN2CCC1CC2 (stereo unspecified) | ? | . | ? | 2% | ? | 15µM*
CN(C)c1ccc(NC(=O)Oc2ccccc2)cc1 | ? | -2% | 11% | -2% | 1% | 3µM*
COc1ccc(NC(=O)CCc2nc(C3=CCN(Cc4cccc(C)c4)CC3)no2)c(OC)c1 | . | . | . | . | . | -16%
[N-]=[N+]=CC(=O)CC[C@H](N)C(=O)O | . | 1%[9.22 µM] | . | . | . | .
